High-throughput results (PubChem BioAssay)
A selection: hits, their analogues and other compounds. The true share with any hit is near 3%.
m-calpain inh – blocks pig calpain II enzyme activity; purified calpain II, fluorogenic peptide substrate, 30 min; inhibition, % at 16 µM; 0.37% of 220,000 active; AID 1236;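 active = inhibition above about 50%, limit read from the data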
14-3-3 Bad PPI – disrupts binding of bovine 14-3-3 zeta to phospho-Bad peptide | P63103 | TR-FRET 14-3-3zeta/Dy647-pBad peptide displacement, 1 h | inhibition, % at 21.7 µM | 0.71% of 220,000 active | AID 781;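 active = inhibition above about 70%, limit read from the data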
Target sequence (P63103 whole entry, looked up): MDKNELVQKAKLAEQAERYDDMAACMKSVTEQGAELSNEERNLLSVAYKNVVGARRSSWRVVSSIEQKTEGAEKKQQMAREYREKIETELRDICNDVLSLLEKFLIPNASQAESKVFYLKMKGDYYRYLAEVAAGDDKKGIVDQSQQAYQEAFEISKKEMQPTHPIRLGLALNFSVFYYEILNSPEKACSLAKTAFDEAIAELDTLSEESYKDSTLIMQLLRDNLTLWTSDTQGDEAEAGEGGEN
L929 necroptosis – L929 zVAD cell death inhibition; AID 1377; L929 zVAD necroptosis rescue, ATP luminescence, 24 h; with zVAD 60 µM; 0.38% of 220,000 active; viability rescue, % at 10 µM;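 active = activation, scaled between plate controls, above about 75%, limit read from the data; inactive = activation under that limit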
ROMK primary – modulates human ROMK potassium channel activity; B-score at 10 µM; AID 1918; 2% of 130,000 active; Tet-inducible ROMK, thallium flux fluorescence; actives lie on both sides;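 active = signal ratio slope over the read window, or its plate-corrected B-score, at least 3 SD from the plate mean, either direction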;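 note: B-score of the F/F0 ratio slope over 7 to 12 s after thallium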
Target sequence (P48048 whole entry, looked up): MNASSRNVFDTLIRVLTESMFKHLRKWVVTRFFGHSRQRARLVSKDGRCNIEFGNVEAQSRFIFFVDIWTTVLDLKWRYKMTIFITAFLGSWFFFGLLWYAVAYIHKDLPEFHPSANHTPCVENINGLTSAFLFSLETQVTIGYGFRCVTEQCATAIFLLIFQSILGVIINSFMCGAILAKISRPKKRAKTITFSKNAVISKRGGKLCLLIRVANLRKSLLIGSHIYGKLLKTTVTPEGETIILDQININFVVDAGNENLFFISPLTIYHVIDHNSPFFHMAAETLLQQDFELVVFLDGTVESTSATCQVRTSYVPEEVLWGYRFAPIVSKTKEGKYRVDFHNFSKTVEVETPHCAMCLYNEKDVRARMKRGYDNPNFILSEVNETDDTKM
Efa HMGR inh – inhibitors of class II HMG-CoA reductase from Enterococcus faecalis; purified E. faecalis HMGR, NADPH absorbance 340 nm kinetic; inhibition, % at 10 µM; 0.41% of 190,000 active; AID 1066;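 active = inhibition above a set limit, the median over all tested compounds plus 3 SD, cut at about 9.5% in these data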;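 note: enzyme runs in reverse so mevalonate oxidation gives rising NADPH absorbance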
TNF necrop inh – blocks TNF-alpha induced death of Jurkat FADD-/- cells; Jurkat FADD-/- TNF necroptosis rescue, ATP luminescence, 24 h; 0 = TNF only, 100 = no-TNF cells; activation (protection from cell death), % at 10 µM; 0.068% of 220,000 active;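 active = activation, meaning protection from cell death, of at least 50% relative to plate controls; inactive = activation below 50%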;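 note: necroptosis triggered by 40 ng/mL TNF-alpha added together with compound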
Of the large screens only hits and unclear results are named; the others gave an inactive call; [ ] = remark or other dose.

O=C(O)CC/C(=N\NC(=O)c1ccccc1Br)c1ccccc1	none
CC1(C)Oc2ccc3ccc(=O)oc3c2-c2cn[nH]c21	L929 necroptosis 75 (no result: ROMK primary)
Cc1ccc(NC(=O)CN(C)C(=O)COc2cccc3cccnc23)cc1	none
CCCc1ccc(OC(=O)c2ccc(O)cc2Cl)cc1	m-calpain inh 62
O=C(Nc1ccc(Cl)cn1)Nc1ccccc1Cl	none
CC1CN(C(=O)CSc2nnc(-c3ccc(Cl)cc3)n2C)CC(C)O1 (centres undefined)	Efa HMGR inh 12 (no result: ROMK primary)
CCN(CC)CCn1c2ccccc2c2nc(C)sc21	14-3-3 Bad PPI 82 (no result: ROMK primary)
CC(C)Oc1cccc(C(=O)NC(=S)Nc2cccc(NC(=O)c3ccccc3Cl)c2)c1	none (no result: ROMK primary)
COc1cccc(NC=C2C(=O)OC3(CCCCC3)OC2=O)c1	none
CCCCCOCC1CC(C/C(C)=N/Nc2nc(-c3ccccc3)cs2)C(=O)O1 (centres undefined)	14-3-3 Bad PPI 81 (no result: ROMK primary)
O=C(CCl)c1ccc2c(c1)CCN2C(=O)C1CCCCC1	none (no result: ROMK primary)
COc1cccc(Cc2n[nH]c(=S)n2Cc2ccco2)c1	none (no result: Efa HMGR inh)
COC(=O)C(C(=O)OC)c1ccccc1[N+](=O)[O-]	none
COc1ccc(C(=O)C23CC4CC(C2)CC(C(=O)c2ccc(OC)cc2)(C4)C3)cc1	m-calpain inh 63
CC1CCCN(c2nc3ccccc3nc2C(C#N)S(=O)(=O)c2ccccc2)C1 (centres undefined)	none (no result: ROMK primary)
Clc1c(-c2ccccc2)nnn1-c1ccccc1	none
COC(=O)c1ccc(-c2n[nH]c(=O)c3ccccc23)cc1	none (no result: ROMK primary)
CCOC(=O)c1c(C)[nH]c(C(=O)COC(=O)c2cnc(C)cn2)c1C	14-3-3 Bad PPI 80 (no result: ROMK primary)
CSc1nnc(C)c(=O)n1COC(=O)c1ccc(S(=O)(=O)N(C)C)cc1	none
C=CCc1cc(C)ccc1OCC(O)CN1CCN(c2ccccc2)CC1 (centres undefined)	14-3-3 Bad PPI 70
O=C(O)c1ccccc1N/C=C\[N+](=O)[O-]	none
CC1CN(S(=O)(=O)c2cccc(C(=O)Nc3ccc(S(=O)(=O)Nc4ncccn4)cc3)c2)CC(C)O1 (centres undefined)	none
Cc1noc(C)c1CSc1nc2ccccc2c(=O)n1-c1ccc(F)cc1F	m-calpain inh 77 (no result: ROMK primary)
Cn1c(OCc2cccnc2)nc2c1c(=O)n(Cc1ccc(F)cc1)c(=O)n2C	none (no result: Efa HMGR inh)
O=C(CN1C(=O)NC(Cc2ccccc2)C1=O)Nc1ccc(F)cc1 (centres undefined)	none
COc1ccc(CN2CN(S(=O)(=O)c3ccccc3)c3nc4ccccc4nc32)cc1	none (no result: ROMK primary, Efa HMGR inh)
COc1ccc(C(=O)N2C(=S)NC(=O)/C2=C\c2ccc(C)cc2)cc1	14-3-3 Bad PPI 84[fluorescence artefact?]
COc1ccc(/C=N/Nc2ncnc3c2[nH]c2ccccc23)c(OC)c1OC	none
CN(Cc1ccccc1)CC(O)COc1ccc(CNCCc2ccncc2)cc1 (centres undefined)	14-3-3 Bad PPI 86
O=C(Nc1nc(-c2cc3ccccc3oc2=O)cs1)c1ccc(Br)o1	14-3-3 Bad PPI 79[fluorescence artefact?]
Cc1ccc2nc(-c3cc(N)cc(N)c3)oc2c1	Efa HMGR inh 14 (no result: ROMK primary)
Cc1cc(Cl)ccc1NC(=O)CCC(=O)N/N=C/c1cc([N+](=O)[O-])ccc1O	none
COc1cccc(C(=O)Nc2cccc(C(C)=O)c2)c1	none
N#CC1=C(SCC(=O)Nc2nccs2)NC(=O)CC1c1ccccc1 (centres undefined)	L929 necroptosis 82, TNF necrop inh 75
CC1CCCC(NC(=O)COC(=O)COc2ccccc2Cl)C1C (centres undefined)	Efa HMGR inh 11
COc1ccc(C(=O)N(C)c2c(C)n(C)n(-c3ccccc3)c2=O)cc1OC	m-calpain inh 70
Cc1ccc(C)c(S(=O)(=O)N2CCN(CC(=O)N3CCc4ccccc4C3)CC2)c1	14-3-3 Bad PPI 86[fluorescence artefact?]
COCCN(C(=O)Cc1cccs1)c1nnc(-c2cccnc2)s1	none (no result: ROMK primary)
CC(C)Oc1ccc(C(=O)NCc2cccs2)cc1	none
C=CCNc1cnn(-c2ccc(C)cc2)c(=O)c1Sc1ccc(C)cc1	m-calpain inh 65
O=[N+]([O-])c1ccc(NCc2ccccc2)nc1	m-calpain inh 52, TNF necrop inh 76
COC(=O)Cn1c2ccccc2c2nc(C)sc21	none (no result: ROMK primary)
C=CCNc1ccc(N2C(=O)C3CCC(C)CC3C2=O)cc1[N+](=O)[O-] (centres undefined)	m-calpain inh 67
Cc1cc2oc(C(=O)N(Cc3ccccc3)C3CCS(=O)(=O)C3)cc(=O)c2cc1Cl (centres undefined)	14-3-3 Bad PPI 88[fluorescence artefact?]
Clc1cccc(Sc2ccc(-c3ccccn3)s2)c1	none (no result: ROMK primary, Efa HMGR inh)
CC1CN(Cc2cnc(Cl)s2)CC(C)O1 (centres undefined)	Efa HMGR inh 23
Cc1cc(C)cc(NC2=NCC(=O)N2Cc2ccccc2)c1	14-3-3 Bad PPI 72
Cc1ccc(-n2c(SCC(=O)N(C)C3CCS(=O)(=O)C3)nc3ccccc3c2=O)cc1 (centres undefined)	Efa HMGR inh 18
CCc1nnc(NC(=O)CSc2ncnc3c2oc2ccccc23)s1	14-3-3 Bad PPI 73 (no result: ROMK primary)
O=C(COC(=O)CCc1ccccc1)Nc1ccccc1OC(F)F	none (no result: ROMK primary, Efa HMGR inh)
C#CCOCCOCCOCCNc1nc(N2CCN(C(=O)Cn3cc(CC(C)O)nn3)CC2)nc(N2CCN(C(=O)[C@H](C)n3cc(CCCN=C(N)N)nn3)CC2)n1 (some centres undefined)	14-3-3 Bad PPI 84
CC(=NCCc1c(C)[nH]c2ccc(OCc3ccccc3)cc12)C1=C(O)CC(c2ccccc2)CC1=O (centres undefined)	Efa HMGR inh 13
c1cncc(-c2nc(-c3ccco3)cs2)c1	14-3-3 Bad PPI 73 (no result: ROMK primary)
Cc1ccc2c(c1)N(C(=O)CSc1nncn1C)C(C)(C)c1ssc(=S)c1-2	none (no result: ROMK primary)
CCOC(=O)CCc1c(C)n[nH]c1C	none
CCOC(=O)C1=C(C)NC(=O)NC1c1c(C)nn(-c2ccccc2)c1Cl (centres undefined)	14-3-3 Bad PPI 93
CC(C)CSC1=NSC2=NC(=O)/C(=C\c3ccccc3)C(=N)N12	ROMK primary 1.8
CCCNC(=O)c1ccccc1NC(=O)CN(c1ccccc1)S(=O)(=O)N(C)C	none
CCOC(=O)c1ccc(Oc2nc(OC)nc(N(C)C)n2)cc1	none (no result: ROMK primary)
CC1CCN(c2c(NCC3CCC(C(=O)NC4CCCCCC4)CC3)c(=O)c2=O)CC1 (centres undefined)	14-3-3 Bad PPI 86 (no result: Efa HMGR inh)
COc1ccc(C(C)=O)cc1COC(=O)c1ccc(OCc2c(C)noc2C)cc1	14-3-3 Bad PPI 73
CC(C)(C)NC(=O)NC(=O)COC(=O)c1cccc(S(=O)(=O)N2CCCCC2)c1	none
COc1ccc(S(=O)(=O)N2CCCCCC2)cc1C(=O)OCc1c(C)noc1C	ROMK primary -6.7
NC(=S)NNC(=O)c1cccc(Br)c1	Efa HMGR inh 17
O=C1C2CCCCC2C(=O)N1c1ccc(NC2CCCCC2)c([N+](=O)[O-])c1 (centres undefined)	m-calpain inh 61
